# From PubChem BioAssay AID588726 (The Scripps Research Institute Molecular Screening Center, 2011)
# The whole screen tested about 360,000 compounds, of which about 8,200 (2.3%) were called active. The sample holds actives, similar compounds and a random draw of the others, so the mix is not that of the screen. Rule as the data show it: active = inhibition above about 27%; inactive = the rest.
# Molecular target: Fructose-bisphosphate aldolase (Mycobacterium tuberculosis (strain ATCC 25618 / H37Rv)) (UniProt P9WQA3)
# Sequence (P9WQA3 whole entry, looked up): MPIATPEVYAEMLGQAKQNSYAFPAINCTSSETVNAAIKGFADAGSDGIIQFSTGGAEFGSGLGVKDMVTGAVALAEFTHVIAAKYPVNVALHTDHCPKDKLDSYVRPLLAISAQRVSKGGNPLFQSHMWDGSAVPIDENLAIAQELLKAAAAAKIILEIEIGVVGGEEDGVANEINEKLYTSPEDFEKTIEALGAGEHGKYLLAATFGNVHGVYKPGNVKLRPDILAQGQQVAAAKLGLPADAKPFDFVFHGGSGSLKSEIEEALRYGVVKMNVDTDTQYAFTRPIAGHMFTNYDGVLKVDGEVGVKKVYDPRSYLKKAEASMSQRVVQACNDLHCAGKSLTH
# Experiment: M. tuberculosis aldolase activity blockers – biochemical, fluorescence, strain H37Rv, primary screen (AID 588726);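 also: 0% = vehicle and 100% = reference inhibitor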
# Conditions: purified M. tuberculosis FBA, fluorescence read-out, at 1 µM, hits give high values
row,Structure (SMILES),inhibition
1,Cc1ccc(-c2nn(-c3ccccc3)cc2/C=C/C(=O)Nc2cccc(S(N)(=O)=O)c2)cc1,2.47% (inactive)
2,CN(C)CCCN(Cc1cc2cc3c(cc2[nH]c1=O)OCCO3)C(=O)NC1CCCCC1,26.5% (inactive)
3,COc1ccc(Cl)cc1NC(=O)c1cccc(N2C(=O)C3CC=CCC3C2=O)c1 (centres undefined),-2.03% (inactive)
4,Nc1ccc(-c2nnc(-c3ccc(-c4ccccc4)cc3)o2)cc1,62.9% (active)
5,CCOCCCNC(=O)C(NC(=O)c1ccccc1O)c1ccccc1 (centres undefined),43.8% (active)
6,CCN1CCN(C(=O)Cn2nc(C)n3c(cc4c(OC)cccc43)c2=O)CC1,195% (active)
7,CN(C)/C(CN1CCCCC1)=C1\N=C(c2ccccc2)OC1=O,-2.21% (inactive)
8,C[C@H](O)[C@@H]1C(=O)N2CCc3c([nH]c4ccccc34)[C@@H]2C[C@@H]1N(C)C(=O)Nc1ccc(F)cc1,55.9% (active)
9,COc1ccc(S(=O)(=O)N(C)C[C@H]2Oc3c(NC(=O)Nc4ccc5c(c4)OCO5)cccc3C(=O)N([C@H](C)CO)C[C@@H]2C)cc1,112% (active)
10,CCOC(=O)CSc1nnc(NC(=O)C2CC(=O)N(c3ccc(F)cc3)C2)s1 (centres undefined),-1.95% (inactive)
11,O=C1CCC(=O)N1CCOP1(=O)COc2ccccc2OC1,3.44% (inactive)
12,CCN(C(=O)COC(=O)C1CCN(S(=O)(=O)c2ccc(C)c(C)c2)CC1)C1CCS(=O)(=O)C1 (centres undefined),4.31% (inactive)
13,Cc1cc(OCC(=O)Nc2nccs2)c2c(C)c(C)c(=O)oc2c1,5.31% (inactive)
14,O=C(NCCO)c1cccc(-c2cccc3nccn23)c1,10.8% (inactive)
15,O=C(CN1CCC(O)(c2cccc(C(F)(F)F)c2)CC1)NCCc1ccccc1,-2.53% (inactive)
16,O=C(NCCCN1CCOCC1)c1ccccc1NS(=O)(=O)c1ccc(Br)cc1,0.43% (inactive)
17,CSc1ccc(CN2C(=O)NC3(CCCCCC3)C2=O)cc1,6.55% (inactive)
18,Nc1ccccc1-c1nc2ccncc2[nH]1,83.7% (active)
19,CC(=O)C1=C(O)C(=O)N(c2ccc(S(N)(=O)=O)cc2)C1c1ccccc1F (centres undefined),12.8% (inactive)
20,O=C(Nc1ccccc1)c1ccccc1NC(=O)C(F)(F)F,-0.1% (inactive)
21,O=C(CCc1ccccc1)Nc1cccc(-c2nnc(-c3ccco3)o2)c1,26.9% (active)
22,Cc1ccc(C2CCN(C(=S)Nc3cccc(Cl)c3)C2)cc1 (centres undefined),-1.23% (inactive)
23,CC(C)CCNc1nc(N2CCCC2)c2c(c1C#N)CCN(C)C2,4.23% (inactive)
24,COc1ccc(N2C(=O)C3CCCN3C2c2cccs2)cc1 (centres undefined),1.46% (inactive)

row,Structure (SMILES),inhibition
1,CN(C(=O)c1cccc(NC(=O)Cc2ccc(NC(=O)C3CCCN(C(=O)C4CC4)C3)cc2)c1)C1CC1 (centres undefined),0.61% (inactive)
2,O=C(Nc1ccc2c(c1)OCCO2)C1CCCC1,-2.43% (inactive)
3,CC(=O)N1N=C(c2ccccc2)OC1c1cccnc1 (centres undefined),-0.2% (inactive)
4,COCc1c(C(=O)OCC(=O)Nc2ccc(OC(F)F)cc2)oc2ccccc12,1.74% (inactive)
5,CCCN(CCC)CCCNC(=O)CNC(=O)c1nn(-c2ccc(OC)cc2)c(=O)c2ccccc12,1.04% (inactive)
6,COC(=O)c1cc(OC)c(OC)cc1NC(=O)C1CCCO1 (centres undefined),15.2% (inactive)
7,CC1(C(=O)NCc2cccc3ccccc23)CCN1Cc1ccc(-c2ccccc2)o1 (centres undefined),2.7% (inactive)
8,COc1ccc(NC(=O)CCC(=O)N2CCN(S(=O)(=O)c3ccc(C)cc3)CC2)c(OC)c1,-0.33% (inactive)
9,Cc1ccc(NC(=O)CN(C)C(=O)COC(=O)c2nccnc2N)cc1,88.8% (active)
10,CCN(CC)c1ccc(C(=O)c2cnc(/N=C/N(C)C)s2)cc1,-0.9% (inactive)
11,COc1ccc2[nH]c3c(C)c4cc[n+](C)cc4c(C)c3c2c1,-3.24% (inactive)
12,O=c1ccc(-c2ccc(S(=O)(=O)Nc3ccccc3)o2)n[nH]1,2.01% (inactive)
13,O=C(c1cccc(N2CCCC2=O)c1)N1CCOCC1,-17.6% (inactive)
14,COCCCn1c(CCC(=O)O)ccc1-c1ccc(F)cc1,50.6% (active)
15,CC(C)(C)C(=O)NC1CC2CCCC(C1)N2C(=O)Nc1ccccc1F (centres undefined),-0.96% (inactive)
16,CCCc1cc(=O)oc2c(C)c(OCC(=O)NCc3ccccn3)ccc12,0.52% (inactive)
17,O=C1c2ccccc2NC(c2ccccn2)N1NS(=O)(=O)c1ccccc1 (centres undefined),11.3% (inactive)
18,COc1ccc(-n2cc(CN(C)Cc3n[nH]c(=O)[nH]3)c(-c3cccc(F)c3)n2)cc1,33.1% (active)
19,CN(C)Cc1c(O)ccc2occ(C(O)c3ccccc3)c12 (centres undefined),6.31% (inactive)
20,Cc1nn(C)c(C)c1S(=O)(=O)N1CCc2ccccc21,6.1% (inactive)
21,COC(=O)CN1C(=O)[C@H]2[C@@H](/C=C/c3ccccc3)N3C(=O)CN(CC4CC4)C(=O)[C@@]3(Cc3ccccc3)[C@H]2C1=O,5.08% (inactive)
22,COc1ccc(Nc2oc(-c3ccccc3Cl)nc2C#N)cc1,14.5% (inactive)
23,CN(C)c1ccc(/C=N/NC(=O)C(O)c2ccc(Br)cc2)cc1 (centres undefined),39.7% (active)
24,COc1ccc(/C=N/NC(=O)C(C)N(c2ccc(OC)cc2)S(C)(=O)=O)cc1 (centres undefined),-1.16% (inactive)

row,Structure (SMILES),inhibition
1,COc1ccc(S(=O)(=O)N2CCC(C(=O)NCCC(=O)NCCc3cccc(F)c3)CC2)cc1,3.06% (inactive)
2,O=C(Nc1ccccc1C(=O)N1CCOCC1)C1CCC(=O)N1C1CCCC1 (centres undefined),0.4% (inactive)
3,Cc1cc(=O)oc2cc(OCC3CC(c4ccccc4Cl)=NO3)ccc12 (centres undefined),9.86% (inactive)
4,COC(=O)C1C(=O)CC(C)(O)C(C(=O)OC)C1c1ccc2c(c1)OCO2 (centres undefined),0.24% (inactive)
5,Cc1ccccc1Cn1nc(C)c(NC(=O)C(F)(F)F)c1C,-0.53% (inactive)
6,C=CCOc1ccc(/C=C/C(=O)OCC(=O)NCC2CCCO2)cc1 (centres undefined),1.08% (inactive)
7,COc1ccc(CCNC(=O)/C(C#N)=C2\N=C(NC(=O)c3cccs3)c3ccccc32)cc1,-0.53% (inactive)
8,CC1(C)CC2CC(C)(CN2c2ncnc3ccc(Br)cc23)C1 (centres undefined),6.02% (inactive)
9,Cc1ccc(OCC(=O)Nc2ccccc2Sc2ccc(Cl)cc2)c([N+](=O)[O-])n1,-0.96% (inactive)
10,Cc1ccc2[nH]c(=O)c(-c3nc4c(C)cccn4c3NCc3ccco3)cc2c1,4.83% (inactive)
11,O=C(Nc1nnc(C2CC2)s1)c1ccccn1,2.11% (inactive)
12,CC[C@@H]1Cc2cc(O)ccc2C2=C1c1ccc(O)cc1C[C@H]2CC,89.3% (active)
13,O=C(CCC(=O)N/N=C/c1ccc(Br)o1)N/N=C/c1ccc(Br)o1,31.8% (active)
14,N#CCc1ccc(NC(=O)c2ccccc2C(=O)Nc2ccc(CC#N)cc2)cc1,1.02% (inactive)
15,COc1ccc(NC(=O)C2(C)Cc3c(-c4cccc(NC(C)=O)c4)ccnc3O2)cc1 (centres undefined),5.4% (inactive)
16,CCCCN(CCCC)CC(O)Cn1c2ccccc2c(=O)c2ccccc21 (centres undefined),71.2% (active)
17,CCOC(=O)c1ccc(CS(=O)c2ccc(Cl)cc2)o1 (centres undefined),-0.81% (inactive)
18,O=C1OCCN1C(=O)[C@H]1[C@H](c2ccc(Cl)cc2)C(c2cccc(Cl)c2)=NN1c1ccc(Br)cc1,57.4% (active)
19,Cc1cc2oc3ccc(NCCC4CCCN4C)cc3c(=O)c2cc1C (centres undefined),-0.55% (inactive)
20,C#CCSc1nnc(-c2sc3ccccc3c2Cl)o1,4.19% (inactive)
21,CCOc1ccc(OCC)c(-c2c(=O)n(OCc3ccc(Cl)cc3)c3ccccc3[n+]2[O-])c1,-1.68% (inactive)
22,COCCNC(=O)/C(C#N)=C/c1nc(N(C)C)n(-c2ccc(F)cc2)c1Cl,0.71% (inactive)
23,Cn1cnnc1Sc1ccc(CN2CCN(C3CCCC3)C(CCO)C2)o1 (centres undefined),-0.65% (inactive)
24,O=C(Nc1c(Cl)cccc1Cl)C1CCC1,5.25% (inactive)

row,Structure (SMILES),inhibition
1,Cc1cc(-c2cccs2)nc(-n2cccc2)n1,2.52% (inactive)
2,Cc1ccc(C2=NN(C(=O)CSc3nc(N)cc(N)n3)C(c3ccco3)C2)cc1 (centres undefined),0.79% (inactive)
3,COc1ccc(NC(=O)C2Cc3c(-c4ccc(Cl)cc4)ccnc3O2)cc1 (centres undefined),-1.52% (inactive)
4,Cc1ccc(-n2nc(-c3ccco3)cc2C(=O)NCc2cccnc2)cc1,-1.53% (inactive)
5,Nc1scc(-c2ccncc2)c1Cl,-1.39% (inactive)
6,Cc1nn(-c2ccccc2)c2c1C(c1cccc([N+](=O)[O-])c1)N(c1ccccc1)C(=O)N2 (centres undefined),-3.95% (inactive)
7,CN(C)C(=O)c1coc2nc3ccccc3nc12,131% (active)
8,CCc1nc2c(OCC(N)=O)cccn2c1N(C)C(=O)c1ccc(OC)cc1,-2.06% (inactive)
9,Cn1cccc1-c1nc2ccccc2n1C,28.6% (active)
10,COc1ccc2oc(=O)c(C(=O)NCc3ccccn3)cc2c1,82.7% (active)
11,COc1ccc(-c2cc(=O)oc3cc(OCC(=O)N(C)C4CCS(=O)(=O)C4)ccc23)cc1 (centres undefined),3.8% (inactive)
12,COc1ccc(CCNC(=O)CCCCCNC(=O)N2CCn3c2nc2ccccc23)cc1OC,-0.38% (inactive)
13,Cc1ccc2cc(C#N)c(NCCNC(=S)NCCCN3CCOCC3)nc2c1,11.2% (inactive)
14,Cc1cc(OC(C)C(=O)NC2CC(C)(C)NC(C)(C)C2)c2c(C)cc(=O)oc2c1 (centres undefined),154% (active)
15,Cc1cc(C)nc(SCc2cn3c(C)cc(C)nc3n2)n1,78.2% (active)
16,Cc1c(CCC(=O)O)c(=O)oc2cc(OCc3ccc(Br)cc3)ccc12,46.6% (active)
17,C#CCNC(=O)C1=C[C@@H](c2ccccc2)[C@H](CCCO)[C@@H](OCC)O1,0.54% (inactive)
18,COc1ccc(OC)c(NC(=O)C2CCCN2S(=O)(=O)c2ccc3c(c2)CC(C)N3C(C)=O)c1 (centres undefined),-1.84% (inactive)
19,CSCCC(Nc1ccc(S(=O)(=O)N2CCOCC2)cc1[N+](=O)[O-])C(=O)OCC(=O)N(C(C)C)C(C)C (centres undefined),-2.32% (inactive)
20,CN(CCC1CCOCC1)C(=O)CC1C(=O)NCCN1Cc1cccc(F)c1 (centres undefined),5.7% (inactive)
21,Cc1cc(=O)[nH]c(SCc2ccc(Cl)cc2)n1,0.44% (inactive)
22,CCOc1ccc(OCC)c(NC(=O)C(NS(=O)(=O)c2ccc3c(c2)oc(=O)n3C)C(C)C)c1 (centres undefined),0.18% (inactive)
